# In the library only some 7.2% were active in any assay of this set; here they are far more common.
# FLuc inh: Firefly luciferase inhibition profiling of diverse chemical library using quantitative high-throughput screening; Luciferin 4-monooxygenase (Photinus pyralis), P08659; purified P. pyralis luciferase, luminescence, biochemical; 76,000 tested, 2.5% active; AID 1347043, 2019; Potency, µM (top dose mostly 115 µM), actives largely listed as inhibitors; note: nearly all actives have a fitted effect of over 65% in size
#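 Luminescence read by CCD imaging after purified firefly luciferase (10nM final) was added to substrate buffer holding 10uM D-luciferin and 10uM ATP, pH 7.5, pre-dosed with compound.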
# SNCA viab count: GF-AFC viability counterscreen for inhibitors of alpha-synuclein gene (SNCA) expression; HEK-293-SNCA-luc viability, GF-AFC fluorescence, 24 h; Potency, µM (top dose mostly 57.1 µM), for the others: at the highest dose activity change, negative = cytotoxicity, most hits filed as cytotoxic; 150,000 tested, 0.12% active; AID 1671193, 2021;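 note: 0% = DMSO-treated cells and -100% = medium-only wells without cells; nearly all actives have a fitted effect of over 30% in size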
#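 HEK-293-SNCA-luc cells (1500/well) plated 24 h, then exposed 24 h to a dilution series; GF-AFC added 30 min at 37C, fluorescence 405/540 nm; normalised to medium-only and DMSO wells, Hill fit.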
# HEK cytotox: Cytotoxic Profiling in HEK 293 Cell Line of Diverse Libraries Using Quantitative High-Throughput Screening; Potency, µM (top dose mostly 115 µM), inactives show at the top dose activity change, negative = cytotoxicity, hits mostly inhibitors; 94,000 tested, 6.6% active; HEK 293 viability, ATP luminescence (CellTiter-Glo), 48-72 h; AID 1345083, 2018; note: nearly all actives have a fitted effect of over 60% in size
#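 Viability of HEK 293 cells, plated at 250 cells/well, was judged by cellular ATP after compound treatment for 48 or 72 hr. Luminescence was imaged 10 min after CellTiter-Glo addition at room temperature.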
# NPR1 antag: Natriuretic polypeptide receptor (hNpr1) antagonism - Primary qHTS; Atrial natriuretic peptide receptor 1 (Homo sapiens), P16066; HEK293 hNpr1 GloSensor cGMP, ANP-stimulated luminescence; Potency, µM (series often up to 46.3 µM), for inactives: top-dose activity change, negative = inhibition, most hits filed as inhibitors; 76,000 tested, 1.6% active; calls by dose curve; note: nearly all actives have a fitted effect of over 60% in size
# Target sequence (P16066 whole entry, looked up): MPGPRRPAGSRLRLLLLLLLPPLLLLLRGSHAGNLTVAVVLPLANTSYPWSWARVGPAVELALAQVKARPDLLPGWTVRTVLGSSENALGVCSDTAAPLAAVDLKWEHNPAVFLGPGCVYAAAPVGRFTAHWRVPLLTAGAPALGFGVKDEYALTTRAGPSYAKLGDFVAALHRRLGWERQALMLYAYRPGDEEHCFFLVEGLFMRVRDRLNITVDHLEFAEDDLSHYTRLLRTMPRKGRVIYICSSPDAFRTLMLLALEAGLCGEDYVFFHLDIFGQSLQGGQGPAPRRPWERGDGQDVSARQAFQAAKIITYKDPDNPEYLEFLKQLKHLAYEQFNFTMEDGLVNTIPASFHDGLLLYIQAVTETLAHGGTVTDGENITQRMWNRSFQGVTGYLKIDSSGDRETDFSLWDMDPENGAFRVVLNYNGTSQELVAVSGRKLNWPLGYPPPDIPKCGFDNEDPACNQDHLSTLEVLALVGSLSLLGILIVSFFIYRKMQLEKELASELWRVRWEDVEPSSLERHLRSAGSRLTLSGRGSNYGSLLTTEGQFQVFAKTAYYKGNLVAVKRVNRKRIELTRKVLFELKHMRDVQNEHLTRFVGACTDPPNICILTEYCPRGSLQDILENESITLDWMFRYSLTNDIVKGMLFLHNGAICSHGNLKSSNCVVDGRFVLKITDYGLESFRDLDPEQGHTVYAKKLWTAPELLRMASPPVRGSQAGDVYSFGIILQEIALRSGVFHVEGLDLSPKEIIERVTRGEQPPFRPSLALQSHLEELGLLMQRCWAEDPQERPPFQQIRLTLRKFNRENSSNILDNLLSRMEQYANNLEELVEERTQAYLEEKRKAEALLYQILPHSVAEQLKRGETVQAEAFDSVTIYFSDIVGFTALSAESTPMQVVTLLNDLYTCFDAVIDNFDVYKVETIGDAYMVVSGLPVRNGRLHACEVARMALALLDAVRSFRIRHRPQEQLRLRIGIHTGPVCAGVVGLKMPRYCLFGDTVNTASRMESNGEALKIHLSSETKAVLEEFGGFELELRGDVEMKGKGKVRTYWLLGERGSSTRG
#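 HEK293 cells stably expressing human Npr1 and cGMP GloSensor pGS-40F, loaded 2 h with 2% GloSensor reagent, given compound 30 min at room temperature. Luminescence read before and 20 min after 0.1 nM hNppA.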
# NIH3T3 tox: Cytotoxic Profiling in NIH 3T3 Cell Line of Diverse Libraries Using Quantitative High-Throughput Screening; NIH 3T3 viability, CellTiter-Glo ATP luminescence, 48-72 h; Potency, µM (doses to about 96.7 µM), without a hit: top-dose activity change, negative = cytotoxicity, actives largely listed as inhibitors; 94,000 tested, 4.3% active; AID 1345082, 2018; note: nearly all actives have a fitted effect of over 55% in size
#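 ATP-dependent luminescence (CellTiter-Glo) served as the viability signal for NIH 3T3 cells treated with compound for 48 or 72 hr at 37 °C.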
# SNCA expr inh: Primary qHTS assay for inhibitors of alpha-synuclein gene (SNCA) expression | HEK-293 SNCA-luciferase knock-in, luminescence, 24 h | Potency, µM (doses to about 57.2 µM), without a hit: at the highest dose activity change, negative = inhibition, usual class: inhibitors | 140,000 tested, 0.17% active | AID 1671194, 2021;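 note: plate controls were DMSO cells for no effect and cell-free wells for full effect; nearly all actives have a fitted effect of over 45% in size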
# Active calls of the source: *; i = inactive; ? = inconclusive; nt = not tested or not shown; [ ] = remark or other dose. Unless noted, calls come from the whole dose curve; as a rule, active = well fitted curve in the direction sought with a large enough effect; inconclusive = small, poorly fitted or top-dose-only effect, or another doubt; inactive = no such curve, though single readings can be large; an effect the other way counts as inactive or inconclusive. Unless noted, % is set by controls: 0 for no effect and ±100 for the full control effect; potency is the fitted concentration of half-maximal effect.
SMILES,FLuc inh,SNCA viab count,HEK cytotox,NPR1 antag,NIH3T3 tox,SNCA expr inh
C=CCc1ccccc1OCCN(C)Cc1cc2ccc(F)cc2[nH]c1=O,i,-1%,45µM*,?,35µM*,?
CN1CCC(NC(=O)C(C)(C)Oc2nn(CCOc3ccccc3)c3ccccc23)CC1,i,-6%[87.6 µM],89µM*,0%[70.6 µM],40µM*,6%[87.6 µM]
CC(=O)NC1(C)CCCN(Cc2cc(-c3ccccc3)cs2)C1 (stereo unspecified),i,10%[87.6 µM],?,4%[70.6 µM],?,20%[87.6 µM]
Fc1ccc(CN2CCC3(CC(Cc4ccccc4)=NO3)C2)cc1 (stereo unspecified),i,-12%[87.6 µM],?,4%[70.6 µM],?,-6%[87.6 µM]
COc1ccccc1CN1CC(c2noc(-c3sccc3C)n2)CC1=O (stereo unspecified),i,1%,40µM*,8%,?,-3%
O=C(Cc1c[nH]c2ncc(-c3cccnc3)cc12)NCCc1ccccn1,i,9%[87.6 µM],-4%[172 µM],-1%[70.6 µM],100µM*,-11%[87.6 µM]
CNC(=O)c1cc(C)nc2onc(C3CCCN3C(=O)c3ccc(OC)cc3)c12 (stereo unspecified),nt,nt,-17%,nt,-17%,nt
O=C(C1CCOCC1)N1CCc2c(n(Cc3ccccc3)n(-c3ccccc3)c2=O)C1,i,2%[87.6 µM],4%[172 µM],-1%[70.6 µM],100µM*,-1%[87.6 µM]
CCOc1ccccc1C(=O)NC1CCN(c2cc(-c3ccc(Cl)cc3)[nH]n2)CC1,i,?,?,-22%,?,?
O=C(NCCc1noc(-c2ccccc2)n1)c1ccccc1,i,0%,?,-15%,-27%,22%
COCc1ccccc1-c1nccc2c(=O)cc(-c3cnn(C)c3)oc12,i,10%[87.6 µM],-10%[172 µM],1%[70.6 µM],?,0%[87.6 µM]
CCn1ncc(CN2CCC(N3C(=O)C4(CCCC4)C3c3scnc3C)CC2)c1C (stereo unspecified),i,-4%[12.5 µM],i,2%,-1%,5%
O=C(Cc1ccc(N(Cc2ccccc2)C(=O)c2ccco2)cc1)Nc1ccccc1,?,?,35µM*,-15%,?,-2%
CCS(=O)(=O)N1CCC2(CC1)CC(N1CCN(C(C)=O)CC1)CCO2 (stereo unspecified),i,8%,-1%,-2%,-2%,50%
CC1=C[C@@H](CN2CCC(O)CC2)[C@H](C(C)C)C[C@H]1Cc1nnc(-c2ccncc2)o1,i,12%[87.6 µM],?,3%[70.6 µM],?,10%[87.6 µM]
Cc1noc(-c2cccc(OC3CN(C(=O)NCc4ccccc4)C3)c2)n1,i,-5%,?,-13%,?,-31%
O=C(c1ccc(Cl)cc1)N1CCN(c2nccc(Nc3ccccc3F)n2)CC1,nt,-1%[12.5 µM],?,nt,?,?
O=C(NCCN1CCOCC1)c1cn2cc(-c3cccc(C(F)(F)F)c3)sc2n1,nt,3%,?,nt,?,?
Cn1ccc2c(C(=O)NCc3cccnc3)nc(-c3cccc(O)c3)cc21,i,-21%[87.6 µM],?,-21%[70.6 µM],?,26%[87.6 µM]
COCCn1c(C)nnc1-c1cc(-c2cccc(O)c2)ccn1,i,-2%[87.6 µM],?,1%[70.6 µM],?,23%[87.6 µM]
CCC(CC)C(=O)NC[C@@H]1C=C(C)[C@H](Cc2nc3ccc(C)cc3[nH]2)C[C@H]1C(C)C,i,?,63µM*,-17%[70.6 µM],?,?
COC(=O)[C@@H]1Cc2c([nH]c3ccccc23)[C@H]2C[C@@H](NCCN(C)C)C[C@@H](c3cccc(Cl)c3)N21,?,?,6.3µM*,-14%,4.5µM*,?
COc1cc(Cl)ccc1-c1cccc(COc2cnc3c(ccn3CC(=O)O)c2)c1,i,3%[87.6 µM],?,-2%[70.6 µM],-26%[138 µM],2%[87.6 µM]
O=C(Cc1ccc(N(Cc2ccccc2)C(=O)c2ccco2)cc1)NCCc1ccccc1,i,?,50µM*,-6%,?,27%
COc1cccc(CN2CC(Oc3ccccc3C(=O)NCc3ccccc3)C2)c1,i,-11%,40µM*,-19%,35µM*,-5%
SMILES,FLuc inh,SNCA viab count,HEK cytotox,NPR1 antag,NIH3T3 tox,SNCA expr inh
CN(Cc1ccccn1)Cc1ccccc1C(F)(F)F,i,6%[87.6 µM],i,19%[70.6 µM],4%[138 µM],32%[87.6 µM]
COc1ccc(NC(=O)Cn2nc3c(cc2=O)CN(C(C)=O)CC3)cc1Cl,i,9%,2%,3%,-1%,26%
O=C(Nc1ccc(Cl)cc1Cl)c1ccc2ccnn2c1,2.8µM*,4%[87.6 µM],?,-5%[70.6 µM],-21%[138 µM],3%[87.6 µM]
COc1ccc(CC2CN(C(=O)c3cccnc3SC)CCO2)cc1 (stereo unspecified),?,6%,-1%,-1%,-20%,8%
Cc1cnc(CCNS(=O)(=O)c2cccc(F)c2)n1Cc1ccc(F)cc1,nt,2%,40µM*,nt,?,9%
CCCS(=O)(=O)N1CCC2(CC1)CC1C(=O)NCCN1C2 (stereo unspecified),i,4%,-3%,5%,-3%,27%
O=C(NCCc1noc(C2CC2)n1)c1cccs1,i,8%,6%,14%,-7%,7%
COc1ccc(-c2nnc(C[C@@H]3C[C@@H](C(C)C)[C@H](CN4CCC(O)CC4)C=C3C)o2)cc1,i,-28%,?,3%,?,-28%
Cc1ccccc1N1CCN(C(=O)[C@@]23CCCC[C@H]2N(CCC(C)C)C(=O)CC3)CC1,i,-18%,?,-17%,?,-27%
Cc1cccc(CN(C)C2CCCc3ccccc32)c1 (stereo unspecified),i,6%[87.6 µM],i,27%[70.6 µM],-14%[138 µM],17%[87.6 µM]
